From PubChem BioAssay
LmPK inhibitor: LmPK (Leishmania mexicana) enzyme inhibition; purified LmPK, Kinase-Glo ATP luminescence, 1 h; Q27686; Potency, µM (titrated, usually from 57.5 µM), hits mostly inhibitors; hit rate 0.37% among 290,000
Target sequence (Q27686 whole entry, looked up): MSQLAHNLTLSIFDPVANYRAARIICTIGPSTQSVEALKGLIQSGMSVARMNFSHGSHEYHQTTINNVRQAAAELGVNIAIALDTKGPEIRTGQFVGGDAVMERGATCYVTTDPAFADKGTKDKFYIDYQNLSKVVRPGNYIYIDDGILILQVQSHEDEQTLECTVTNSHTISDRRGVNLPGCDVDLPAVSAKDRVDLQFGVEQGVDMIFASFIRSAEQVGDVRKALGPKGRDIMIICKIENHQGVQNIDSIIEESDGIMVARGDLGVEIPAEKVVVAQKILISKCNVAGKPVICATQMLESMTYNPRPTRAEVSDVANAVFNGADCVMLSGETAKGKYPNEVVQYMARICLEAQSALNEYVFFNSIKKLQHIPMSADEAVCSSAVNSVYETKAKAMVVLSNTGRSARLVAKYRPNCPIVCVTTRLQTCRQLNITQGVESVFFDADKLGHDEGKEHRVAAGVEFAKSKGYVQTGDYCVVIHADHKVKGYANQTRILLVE
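ATP generated from ADP (0.1 mM) and PEP (0.5 mM) by 0.1 nM LmPK over 1 h at room temperature (pH 7.2 imidazole buffer) was detected by coupled luciferase luminescence. Values were normalized to uninhibited and no-enzyme wells.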
Tb PYK inh: inhibitors of Trypanosoma brucei pyruvate kinase; Q57TT1; TbPYK enzyme, Kinase-Glo Plus ATP luminescence, 45 min; Potency, µM (titrated, usually from 76.8 µM), actives largely listed as inhibitors; hit rate 0.12% among 410,000; AID 624173; further: nearly all actives have a fitted effect of over 50% in size
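TbPYK + substrate in 50 mM TEA pH 7.2, 100 mM KCl, 10 mM MgCl2, 0.05% BSA, 0.01% Tween-20; cpd pinned; ADP 130 uM final; 45 min RT; Kinase-Glo Plus 10 min; luminescence endpoint.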
VACV mCherry inh: vaccinia inhibition (mCherry reporter); Vaccinia virus mCherry reporter infection, fluorescence; AID 720579; hit rate 0.63% among 310,000; Potency, µM (highest dose often 36.5 µM), actives largely listed as inhibitors; calls by dose curve; tested in A549 cells; further: nearly all actives have a fitted effect of over 35% in size
HCMV inh: blocks human cytomegalovirus replication | activity change, negative = inhibition, % at 57.5 µM | hit rate 4.5% among 410,000 | HFF cells, HCMV-luciferase reporter, 72 h; stronger effect = lower value; in the data active means activity change below about -60%; inconclusive means no clear call, values can overlap the other calls; inactive means above about -39%
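Two-dose cell screen: HFF monolayers treated with compounds and infected with luciferase-expressing HCMV at 1 PFU/cell, 72 h at 37C, then lysed for luciferase measurement.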
VACV Venus inh: inhibitors of vaccinia virus (Venus reporter); Vaccinia virus Venus reporter expression, fluorescence; Potency, µM (doses to about 36.5 µM), most hits filed as inhibitors; hit rate 0.46% among 330,000; calls by dose curve; tested in A549 cells; further: nearly all actives have a fitted effect of over 30% in size
Hits are given with their value; – = inactive; ? = inconclusive; · = no result given; + = active, no number; [ ] = dose if it differs, or a comment. Compounds with a hit are over-represented: about 5% of the library has one in this group of screens. Unless noted, the call rests on the fitted dose curve; in most records, active means well fitted curve in the direction sought with a large enough effect; inconclusive means small, poorly fitted or top-dose-only effect, or another doubt; inactive means no such curve, though single readings can be large; an effect the other way counts as inactive or inconclusive.

SMILES	LmPK inhibitor	Tb PYK inh	VACV mCherry inh	HCMV inh	VACV Venus inh
CCCOc1ccc(C(=O)NNC(=S)NC(=O)c2cccs2)cc1	–	–	10µM	?	?
Cc1ccc(NS(=O)(=O)c2ccc3c(c2)oc(=O)n3C)cc1C	–	–	–	-101	–
Cc1ccc2sc(NNC(=O)C3COc4ccccc4O3)nc2c1C (stereo not given)	–	?	?	–	–
Oc1c(/C=N/c2ccccn2)sc2ccccc12	6.3µM	–	·	–	·
N/C(=N\OC(=O)c1ccc(Cl)cc1)c1[nH]ncc1Br	10µM	?	·	–	·
COc1ccc(C2=Nn3c(nnc3-c3ccccc3Cl)SC2)cc1OCC1CC1	·	–	·	-66.1	·
CCOC(=O)C1=CCC(c2cc3ccc(OC)cc3n2C(=O)OC(C)(C)C)NC1 (stereo not given)	·	·	?	–	–
CCOc1ccc(S(=O)(=O)Nc2cccc(C(=O)NCC(C)(C)N3CCOCC3)c2)cc1	·	–	–	–	–
COc1ccccc1N(C(=O)c1ccco1)C(C(=O)NC1CCCC1)c1cccs1 (stereo not given)	–	–	–	–	–
CCCCn1c(-c2cc(Cl)ccc2OC)n[nH]c1=S	13µM	?	·	–	·
Cc1cc2c3c(c1)C(C)(c1ccccc1)CC(C)(C)N3C(=O)C21C(C#N)=C(N)OC2=C1C(=O)CC(C)(C)C2 (stereo not given)	–	–	·	-72.1	·
COc1ccc(C=NNC(=O)CCCC(=O)NN=Cc2ccc(OC)c(O)c2)cc1O	·	–	–	-69	–
Cc1ccc(C)c(CSC2=NCCN2C(=O)c2cccs2)c1	–	–	–	–	–
COc1ccc(NC(=O)c2ccc3c(c2)c(C)c(C)n3Cc2ccc(F)cc2)c(OC)c1	·	–[15.4 µM]	–	+	–
COc1cc([N+](=O)[O-])c(OC)cc1Nc1ccccc1C(=O)O	·	·	·	–	·
CC(C)CCCN1CCN=C1N(C)C	–	–	–	-74	–
CCCc1ccc(C(C)NC(=S)NC2CCCCC2)cc1 (stereo not given)	–	–	·	-73.1	·
CCCCCn1c(CN2CCN(Cc3ccccc3)CC2)nc2c1c(=O)[nH]c(=O)n2C	–	–	–	-69	–
COc1ccc(Nc2ccc3cc(S(=O)(=O)N4CCCC4)ccc3n2)cc1OC	·	–	–	–	–
COc1ccc(-c2nnc(C3CCN(C(=O)c4ccccc4F)CC3)o2)cc1	·	?	–	-105	–
NC(=O)CSC1=N/C(=C\c2ccco2)C(=O)N1c1ccc(OC(F)F)cc1	–	–	·	–	·
O=C(CCN1CCN(C(c2ccccc2)c2ccccc2)CC1)N/N=C/c1ccc(O)cc1O	–	–	20µM	–	?
Cc1ccc(C(=O)N/N=C\c2ccc([N+](=O)[O-])s2)cn1	–	–	–	?	–
CN(C)c1ccc(/C=C(\NC(=O)c2ccccc2)C(=O)NCc2ccncc2)cc1	–	–	–	–	–
COc1cc(NC(=O)c2csc(C(O)c3ccc(C(C)(C)C)cc3)n2)cc(OC)c1OC (stereo not given)	·	·	·	–	·
SMILES	LmPK inhibitor	Tb PYK inh	VACV mCherry inh	HCMV inh	VACV Venus inh
COc1ccc(-c2nc3cc(F)ccc3cc2CN(C(=O)c2cccs2)C2CC2)cc1	·	·	–	·	–
CCOC(=O)c1cc(S(=O)(=O)Nc2cccc(OC)c2)cn1C	–	–	·	–	·
Cc1ccc(N(Cc2ccccc2)C(=O)c2cc(S(=O)(=O)N3CCOCC3)ccc2N2CCCC2)cc1	·	–	–	-61	–
CCOc1ccc(C2c3[nH]c4ccccc4c3CCN2C(=O)Cc2cccc(OCC)c2OCC)cc1 (stereo not given)	·	–	–	–	–
Cc1cccn2c(=O)c3cc(C(N)=S)c(=N)n(CCCN4CCOCC4)c3nc12	–	–	·	-64	·
Cc1ccc(-n2c(SCC(=O)N3CC(=O)Nc4ccccc43)nc3ccccc3c2=O)cc1C	–	–	·	-80	·
c1cc2c(cc1NC1=NCCO1)CCCC2	·	–	?	–	3.98µM
Cc1ccc(N2C(=O)c3ccccc3C2Nc2ccc(S(=O)(=O)N3CCOCC3)cc2)nc1 (stereo not given)	–	–	–	–	–
CCn1nc(NC(=O)Cc2ccc(OC)cc2)c2cc3cc(C)ccc3nc21	–	–	·	–	·
Cc1cc(C)n(/C(=C\N(C)C)C(=O)c2ccc(Cl)cc2)n1	–	–	–	-60.9	–
C/C(=N\NC(=O)c1cccc(N/N=C(\C)c2cc(O)ccc2O)c1)c1cc(O)ccc1O	–	–	?	-78	–
CCCC(C)C(=O)Nc1cc([N+](=O)[O-])ccc1Cl (stereo not given)	–	–	–	?	–
COc1ccc2nc(C)cc(SCC(=O)N/N=C/c3ccccc3)c2c1	–	–	–	-60	–
